Measured values from PubChem BioAssay (EPA / NIEHS).
Activity calls are given as the source filed them. How the source made its calls: active means hit-call score of the fitted dose curve at least 0.9, where 1 is the maximum; inactive means score below 0.9.

Experiments:
[1] = target: Transcription factor E2F1 (Homo sapiens) (UniProt Q01094); experiment: ATG_E2F_CIS: Attagene CIS-FACTORIAL HepG2 Assay for human E2F Transcription Factor 1 (AID 2282935); settings: HepG2 Attagene cis-reporter, E2F reporter RNA transcripts; actives raise or lower the signal
Transcription factor E2F1 (Homo sapiens), sequence (Q01094 whole entry, looked up): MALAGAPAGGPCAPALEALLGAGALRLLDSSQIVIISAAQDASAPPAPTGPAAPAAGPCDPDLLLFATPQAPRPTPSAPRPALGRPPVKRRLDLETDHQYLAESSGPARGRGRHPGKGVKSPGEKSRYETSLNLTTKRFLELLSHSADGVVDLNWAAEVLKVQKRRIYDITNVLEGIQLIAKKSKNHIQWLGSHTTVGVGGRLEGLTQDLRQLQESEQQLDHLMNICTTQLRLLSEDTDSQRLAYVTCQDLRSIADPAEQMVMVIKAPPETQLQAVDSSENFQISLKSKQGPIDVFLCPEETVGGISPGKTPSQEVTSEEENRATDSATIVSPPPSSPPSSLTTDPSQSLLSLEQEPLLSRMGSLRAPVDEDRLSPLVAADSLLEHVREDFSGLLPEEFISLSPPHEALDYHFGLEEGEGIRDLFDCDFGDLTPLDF
In short: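 Endogenous E2F1 activity read through cis-promoter reporter units transfected into HepG2. After 24 h compound treatment, reporter mRNA measured by RT-PCR, HpaI digestion and capillary electrophoresis. Bidirectional fit versus DMSO.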

[2] = ATG_M_61_CIS: Attagene CIS-FACTORIAL HepG2 Assay for M61 Transcription Factor (Internal Marker) (AID 2282937); settings: HepG2 Attagene CIS-FACTORIAL M61 internal marker reporter; actives raise or lower the signal
In short: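 Endogenous transcription factor activity in HepG2 is read through transiently transfected cis-element reporter units. After 24 h dosing, RNA undergoes reverse transcription, PCR and primer extension with 6-FAM before capillary electrophoresis; DMSO-referenced bidirectional fit.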

[3] = ATG_EGR_CIS: Attagene CIS-FACTORIAL HepG2 Assay for human Early Growth Response 1 (EGR1) (AID 2282938); settings: HepG2 Attagene CIS-FACTORIAL EGR reporter mRNA; actives raise or lower the signal
In short: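 Activity is taken as induction or loss of reporter mRNA versus DMSO, fitted bidirectionally. Transcripts from cis-regulated reporter units in transiently transfected HepG2 were measured after 24 h by RT-PCR with capillary electrophoresis.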

[4] = ATG_M_19_CIS: Attagene CIS-FACTORIAL HepG2 Assay for M19 Transcription Factor (Internal Marker) (AID 2282939); settings: HepG2 Attagene CIS-FACTORIAL M19 internal marker reporter; actives raise or lower the signal
In short: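 Readout: fluorescent reporter-transcript fragments by capillary electrophoresis after RT-PCR. Human HepG2 liver cells carried transfected MRTU constructs reporting endogenous transcription-factor activity; exposure 24 h. Gain or loss of signal fitted relative to DMSO.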

[5] = ATG_ERE_CIS: Attagene CIS-FACTORIAL HepG2 Assay for Estrogen Response Element (ERE) (AID 2282940); settings: HepG2 ERE cis-reporter, Attagene RNA transcript; actives raise or lower the signal
In short: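 Readout: reporter mRNA induction by RT-PCR, FAM-labelled primer extension, HpaI digestion and capillary electrophoresis, 24 h after dosing transfected HepG2 cells. Endogenous transcription factors act on cis-element-regulated reporters. Gain or loss fitted against DMSO.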

[6] = ATG_Ets_CIS: Attagene CIS-FACTORIAL HepG2 Assay for human Erythroblast Transformation Specific (ETS) (AID 2282941); settings: HepG2 ETS cis-reporter transcription, actives raise or lower the signal
In short: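 Steps: transfect HepG2 with multiple reporter units; treat compound 24 h; isolate RNA, DNase-treat, reverse-transcribe; PCR-amplify, label with 6-FAM, digest with HpaI; separate by capillary electrophoresis. Activity fitted both directions versus DMSO.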

[7] = target: Hepatocyte nuclear factor 3-beta (Homo sapiens) (UniProt Q9Y261); experiment: ATG_FoxA2_CIS: Attagene CIS-FACTORIAL HepG2 Assay for human Forkhead box A2 (FOXA2) (AID 2282942); settings: HepG2 cis-reporter transcription factor activity, 24 h; actives raise or lower the signal
Hepatocyte nuclear factor 3-beta (Homo sapiens), sequence (Q9Y261 whole entry, looked up): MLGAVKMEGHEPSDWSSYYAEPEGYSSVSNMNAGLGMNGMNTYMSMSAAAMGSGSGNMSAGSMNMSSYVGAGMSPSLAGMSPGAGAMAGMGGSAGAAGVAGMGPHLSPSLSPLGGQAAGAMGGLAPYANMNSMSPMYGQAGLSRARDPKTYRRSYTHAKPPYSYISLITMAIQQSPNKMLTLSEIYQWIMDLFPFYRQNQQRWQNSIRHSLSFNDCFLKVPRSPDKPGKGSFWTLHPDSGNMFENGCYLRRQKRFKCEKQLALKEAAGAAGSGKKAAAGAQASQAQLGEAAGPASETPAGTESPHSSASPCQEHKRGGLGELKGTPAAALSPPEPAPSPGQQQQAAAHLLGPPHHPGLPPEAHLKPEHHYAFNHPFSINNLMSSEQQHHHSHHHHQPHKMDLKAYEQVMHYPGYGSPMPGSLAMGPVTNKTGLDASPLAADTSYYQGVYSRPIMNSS
In short: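 Reporter transcript induction is measured by fluorescence after capillary electrophoresis of RT-PCR products from HepG2 cells exposed 24 h. Cis-regulated reporter units report endogenous factor activity; curves fitted both directions against DMSO.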

[8] = ATG_FoxO_CIS: Attagene CIS-FACTORIAL HepG2 Assay for human Forkhead box O (FoxO) (AID 2282943); settings: HepG2 Attagene cis-reporter, FoxO element, mRNA; actives raise or lower the signal
In short: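 Transfected HepG2 reporter cells exposed to test chemical for 24 h; reporter RNA measured by reverse transcription, PCR and fluorescent capillary electrophoresis; curves fitted for increases and decreases against DMSO.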

[9] = ATG_GATA_CIS: Attagene CIS-FACTORIAL HepG2 Assay for human GATA Binding Protein (AID 2282944); settings: HepG2 GATA cis-element reporter, Attagene multiplex mRNA; actives raise or lower the signal
In short: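 Read-out: fluorescent reporter mRNA fragments resolved by capillary electrophoresis after RT-PCR. Human liver HepG2 cells carried transiently transfected cis-regulated reporter constructs; chemicals incubated 24 h; gain or loss of signal fitted relative to DMSO.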

Structure (SMILES)	outcome [1]	outcome [2]	AC50 [3]	outcome [4]	AC50 [5]	outcome [6]	outcome [7]	outcome [8]	outcome [9]	outcome [3]	AC50 [1]	outcome [5]
O=S1(=O)OCC2C(CO1)C1(Cl)C(Cl)=C(Cl)C2(Cl)C1(Cl)Cl (stereo not drawn)	inactive	inactive	179 µM (active)	inactive	1.84 µM (active)	inactive	inactive	inactive				
CCCCC(CC)COP(=O)(Oc1ccccc1)Oc1ccccc1 (stereo not drawn)	inactive	inactive	57.6 µM (active)	inactive	6.77 µM (active)	inactive	inactive	inactive	inactive			
CCNc1nc(Cl)nc(NC(C)(C)C)n1	inactive	inactive		inactive	8.92 µM (active)	inactive	inactive	inactive	inactive	inactive		
C=CC(=O)OCC(CC)(COC(=O)C=C)COC(=O)C=C		inactive	26.6 µM (active)	inactive		inactive	inactive	inactive			100 µM (active)	inactive
CN(C)C(=O)Cl	inactive	inactive		inactive		inactive	inactive	inactive		inactive		inactive
CCCCc1ccccc1	inactive	inactive		inactive			inactive	inactive		inactive		inactive
Cn1[nH]nnc1=S	inactive	inactive		inactive			inactive	inactive	inactive	inactive		inactive
O=S(=O)(F)C(F)(F)C(F)(F)C(F)(F)C(F)(F)C(F)(F)C(F)(F)C(F)(F)C(F)(F)F	inactive	inactive		inactive			inactive	inactive		inactive		inactive
O=P(OCC(Br)CBr)(OCC(Br)CBr)OCC(Br)CBr (stereo not drawn)	inactive	inactive	7.19 µM (active)	inactive		inactive	inactive	inactive	inactive			inactive
